Measurements reported in article PMC5540273 (PLoS ONE, 2017).

What was measured:
Conditions in all cases: concentration: 1 μM,replicates: in singlicate; n = 1
PCTK2 = system: T1, PCTK2
T1 construct: gene CDK17

PCTK3 = system: T2, PCTK3
T2 construct: gene CDK18

PDGFRA = system: PDGFRA
PDGFRB = system: PDGFRB
PDPK1 = system: PDPK1
PFTAIRE2 = system: PFTAIRE2
PFTK1 = system: T3, PFTK1
T3 construct: gene CDK14

PHKG1 = system: PHKG1
PHKG2 = system: PHKG2
PIK3C2B = system: PIK3C2B
PIK3C2G = system: PIK3C2G
PIK3CA = system: PIK3CA
PIK3CB = system: PIK3CB
PIK3CD = system: PIK3CD
PIK3CG = system: PIK3CG
PIK4CB = system: T4, PIK4CB
T4 construct: gene PI4KB

PIKFYVE = system: PIKFYVE
PIM1 = system: PIM1
PIM2 = system: PIM2
PIM3 = system: PIM3
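Note: KINOMEscan kinase panel screen.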

| Structure (SMILES) | %Inh (PCTK2) [%] | %Inh (PCTK3) [%] | %Inh (PDGFRA) [%] | %Inh (PDGFRB) [%] | %Inh (PDPK1) [%] | %Inh (PFTAIRE2) [%] | %Inh (PFTK1) [%] | %Inh (PHKG1) [%] | %Inh (PHKG2) [%] | %Inh (PIK3C2B) [%] | %Inh (PIK3C2G) [%] | %Inh (PIK3CA) [%] | %Inh (PIK3CB) [%] | %Inh (PIK3CD) [%] | %Inh (PIK3CG) [%] | %Inh (PIK4CB) [%] | %Inh (PIKFYVE) [%] | %Inh (PIM1) [%] | %Inh (PIM2) [%] | %Inh (PIM3) [%] |
| --- | --- | --- | --- | --- | --- | --- | --- | --- | --- | --- | --- | --- | --- | --- | --- | --- | --- | --- | --- | --- |
| O=C(NCCCN1CCOC1=O)c1cnc(NCc2cc(Cl)ccc2Cl)nc1NC1CCCC1 | 0 | 13 | 0 | 30 | 28 | 0 | 7 | 0 | 13 | 4 | 8 | 0 | 2 | 0 | 0 | 12 | 36 | 9 | 16 | 10 |
| Cc1cc(C(=O)Nc2ccc(Oc3ccc4nc(NC(=O)C5CC5)cn4n3)cc2)nn1-c1ccccc1 | 17 | 4 | 97.7 | 100 | 8 | 0 | 0 | 49 | 0 | 0 | 2 | 0 | 0 | 0 | 0 | 0 | 1 | 2 | 2 | 0 |
| NC(=O)c1cc(-c2ccccc2)cc2c(C3CCNCC3)c[nH]c12 [GSK301362] | 0 | 0 | 0 | 67 | 0 | 21 | 17 | 17 | 0 | 0 | 0 | 0 | 0 | 6 | 2 | 0 | 0 | 17 | 0 | 7 |
| C[C@@H](Oc1cc(-c2cnn(C3CCNCC3)c2)cnc1N)c1c(Cl)ccc(F)c1Cl | 4 | 6 | 23 | 0 | 14 | 1 | 0 | 24 | 7 | 10 | 8 | 14 | 18 | 0 | 9 | 3 | 5 | 0 | 0 | 3 |
| C[C@H]1Oc2cc(cnc2N)-c2c(nn(C)c2C#N)CN(C)C(=O)c2ccc(F)cc21 | 1 | 29 | 0 | 10 | 41 | 10 | 12 | 54 | 100 | 0 | 20 | 0 | 0 | 0 | 0 | 0 | 19 | 21 | 19 | 12 |
| C[C@@H]1CCN(C(=O)CC#N)C[C@@H]1N(C)c1ncnc2[nH]ccc12 | 0 | 8 | 0 | – | 0 | 0 | 21 | 15 | 13 | 0 | 0 | 0 | 0 | 0 | 0 | 0 | 36 | 0 | 0 | 0 |
| Cc1occc1-c1nc(N)c(OC[C@@H](N)Cc2c[nH]c3ccccc23)cc1-c1cc2c(C)n[nH]c2cn1 [GSK1660450] | 0 | 0 | 0 | 49 | 0 | 100 | 45 | 84 | 11 | 0 | 7 | 0 | 0 | 10 | 0 | 0 | 0 | 97.3 | 99.2 | 97.7 |
| CN(C)CCOc1ccc(-c2cc(-c3c[nH]nc3-c3ccccn3)ccn2)cc1 [GW835314] | 7 | 2 | 29 | 20 | 15 | 19 | 1 | 47 | 0 | 0 | 5 | 0 | 11 | 2 | 0 | 36 | 0 | 13 | 0 | 0 |
| CCn1c(-c2nonc2N)nc2c(C#CC(C)(C)O)nc(OCCN)cc21.Cl.Cl [GSK902056] | 0 | 0 | 0 | 4 | 0 | 0 | 0 | 0 | 0 | 0 | 0 | 0 | 0 | 5 | 0 | 9 | 19 | 25 | 0 | 11 |
| COc1ccc(C[C@@H](CN)NC(=O)c2cc(Br)c(-c3ccnc4[nH]ccc34)s2)cc1.Cl.Cl [GSK1389063] | 0 | 0 | 62 | 96.3 | 32 | 3 | 16 | 45 | 24 | 0 | 0 | 0 | 52 | 2 | 0 | 19 | 0 | 34 | 0 | 6 |
| Cl.Cl.NC[C@H](CC1CCCCC1)NC(=O)c1cc(Br)c(-c2ccnc3[nH]ccc23)s1 [GSK1581427] | 0 | 0 | 22 | 75 | 0 | 63 | 28 | 20 | 19 | 0 | 0 | 0 | 0 | 0 | 0 | 1 | 0 | 1 | 0 | 0 |
| Nc1nc(Nc2ccccc2)cc(-c2ccc3c(N)n[nH]c3c2)n1 [GSK2225749] | 0 | 0 | 4 | 2 | – | 15 | 9 | 0 | 0 | 2 | 20 | 0 | 0 | 22 | 0 | 15 | 27 | 12 | 0 | 0 |
| CCN(CC)CCOc1ccc(Nc2ncc3cc(-c4c(Cl)cccc4Cl)c(=O)n(C)c3n2)cc1 [SB-601273] | 24 | 0 | 99.8 | 100 | 0 | 19 | 0 | 0 | 30 | 85 | 11 | 6 | 30 | 40 | 21 | 5 | 48 | 0 | 0 | 0 |
| Cc1ccc2c(-c3ccncc3)c(-c3ccc(F)cc3)nn2c1.Cl [GW461484] | 0 | 11 | 0 | 8 | 0 | 0 | 0 | 33 | 0 | 0 | 0 | 0 | 25 | 0 | 1 | 0 | 0 | 0 | 0 | 16 |
| CCN(CC)CCCCNc1ncc2cc(-c3c(Cl)cccc3Cl)c(NC(=O)NC(C)(C)C)nc2n1 | 0 | 0 | 90.1 | 100 | 0 | 0 | 0 | 0 | 0 | 27 | 6 | 8 | 91.6 | 15 | 2 | 0 | 21 | 0 | 13 | 0 |
| Cl.Cl.Nc1nc(-c2ccc3c(N)n[nH]c3c2)cc(N2CCCC(NC(=O)c3ccccc3)C2)n1 (stereo not drawn) [GSK2286775] | 21 | 11 | 0 | 21 | 85 | 18 | 18 | 0 | 0 | 14 | 43 | 14 | 0 | 2 | 4 | 27 | 6 | 25 | 0 | 25 |
| Cl.Oc1cc(-c2nc(-c3ccccc3)[nH]c2-c2ccncc2)ccc1Cl [SB-386023] | 0 | 0 | 0 | 11 | 2 | 23 | 0 | 0 | 0 | 7 | 19 | 0 | 14 | 0 | 0 | 14 | 87 | 0 | 3 | 0 |
| CC(C)N1C(=O)Cc2cc(Nc3ncc(C(F)(F)F)c(NCc4cccc(S(C)(=O)=O)c4)n3)ccc21 | 20 | 7 | 36 | 71 | 0 | 6 | 14 | 0 | 26 | 3 | 28 | 6 | 29 | 0 | 5 | 28 | 27 | 5 | 0 | 9 |
| C=CC(=O)Nc1cc2c(Nc3ccc(F)c(Cl)c3)ncnc2cc1OCCCN1CCOCC1 [GW781483] | 0 | 0 | 77 | 15 | 0 | 15 | 0 | 0 | 0 | 2 | 0 | 0 | 60 | 0 | 42 | 21 | 20 | 2 | 0 | 0 |
| Cl.Cl.NC[C@H](Cc1ccc(C(F)(F)F)cc1)NC(=O)c1cc(Br)c(-c2ccnc3[nH]ccc23)s1 [GSK1487252] | 0 | 0 | 28 | 54 | 0 | 5 | 0 | 0 | 0 | 0 | 61 | 0 | 0 | 0 | 0 | 0 | 12 | 35 | 0 | 0 |
| Cc1ccc(-n2nc(C(C)(C)C)cc2NC(=O)Nc2ccc(OCCN3CCOCC3)c3ccccc23)cc1 [GW839464] | 13 | 2 | 0 | 87 | 0 | 0 | 2 | 0 | 8 | 0 | 0 | 0 | 0 | 0 | 0 | 0 | 0 | 0 | 9 | 0 |
| Cc1n[nH]c2ccc(-c3cc(OC[C@@H](N)Cc4ccccc4)cnc3-c3ccoc3)cc12.O=C(O)C(F)(F)F.O=C(O)C(F)(F)F [GSK507358] | 0 | 0 | 0 | 50 | 0 | 0 | 9 | 0 | 0 | 0 | 0 | 0 | 0 | 0 | 0 | 0 | 8 | 29 | 90 | 47 |
| CNC(=O)c1ccccc1Sc1ccc2c(/C=C/c3ccccn3)n[nH]c2c1 | 0 | 8 | 99.9 | 100 | 0 | 14 | 2 | 16 | 0 | 0 | 0 | 0 | 0 | 11 | 2 | 0 | 43 | 0 | 0 | 6 |
| O=C(NCCNc1ccnc(NCc2ccc(F)cc2)n1)c1cc2ccccc2s1 [GSK1379944] | 0 | 14 | 0 | 86 | 15 | 7 | 11 | 0 | 0 | 0 | 0 | 0 | 0 | 0 | 0 | 5 | 0 | 0 | 0 | 0 |
| CN(C)CC(O)COc1ccc(Nc2nccc(-c3cnn4nc(N5CCOCC5)ccc34)n2)cc1 (stereo not drawn) [GW767488] | 91.9 | 52 | 56 | 60 | 0 | 16 | 46 | 38 | 81 | 43 | 20 | 33 | 35 | 37 | 63 | 46 | 68 | 15 | 0 | 35 |
| CC(C)Nc1cc(-c2ccc3c(N)n[nH]c3c2)nc(N)n1 [GSK2221681] | 0 | 10 | 1 | 5 | – | 10 | 0 | 11 | 0 | 0 | 0 | 0 | 0 | 0 | 0 | 7 | 0 | 15 | 0 | 0 |
| Cc1cc2cn[nH]c2cc1-c1cccc2c(N)c(C(N)=O)nnc12 | 14 | 26 | 34 | 18 | 0 | 29 | 0 | 26 | 0 | 0 | 13 | 0 | 0 | 46 | 0 | 26 | 0 | 0 | 0 | 0 |
